Most compounds without a hit are left out; they make up all but 3% or so of the library.
ABHD5 PLIN5 PPI = inhibitors of human ABHD5-perilipin-5 interaction; Q00G26+Q8WTS1; Split G. princeps luciferase complementation, luminescence, 4 h; inhibition, % at 4 µM; actives 0.78% (n = 360,000); AID 602281;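 active means inhibition above the mean inhibition across every tested compound plus 3 SD, cut at about 22% in these data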;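 further: 0% = DMSO only wells and the 100% control is not disclosed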
Target sequence (Q00G26 whole entry, looked up): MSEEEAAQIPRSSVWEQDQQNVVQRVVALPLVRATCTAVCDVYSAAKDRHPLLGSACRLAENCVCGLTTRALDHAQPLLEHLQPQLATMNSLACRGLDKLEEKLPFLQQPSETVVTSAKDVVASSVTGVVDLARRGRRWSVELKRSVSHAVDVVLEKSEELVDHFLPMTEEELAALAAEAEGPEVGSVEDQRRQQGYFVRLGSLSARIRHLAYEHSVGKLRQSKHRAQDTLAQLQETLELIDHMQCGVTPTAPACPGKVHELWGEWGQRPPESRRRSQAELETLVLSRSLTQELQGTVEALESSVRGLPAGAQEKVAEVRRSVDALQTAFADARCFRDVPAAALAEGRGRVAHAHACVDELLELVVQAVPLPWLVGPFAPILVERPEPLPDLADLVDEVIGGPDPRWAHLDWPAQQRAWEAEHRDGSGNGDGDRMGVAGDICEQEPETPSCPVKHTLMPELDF
Target sequence (Q8WTS1 whole entry, looked up): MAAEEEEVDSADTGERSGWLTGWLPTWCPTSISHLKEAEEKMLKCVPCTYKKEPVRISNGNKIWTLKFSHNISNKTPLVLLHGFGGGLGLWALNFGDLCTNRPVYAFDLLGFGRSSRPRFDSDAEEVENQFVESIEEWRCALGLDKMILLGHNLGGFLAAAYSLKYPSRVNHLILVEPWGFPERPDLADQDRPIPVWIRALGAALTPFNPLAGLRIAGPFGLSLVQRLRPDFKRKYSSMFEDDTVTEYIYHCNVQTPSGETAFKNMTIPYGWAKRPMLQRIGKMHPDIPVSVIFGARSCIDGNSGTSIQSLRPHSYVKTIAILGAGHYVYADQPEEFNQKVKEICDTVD
Shn3 3UTR inh = Schnurri-3 reporter inhibition in Clone20 osteoblasts; inhibition, % at 12.5 µM; Clone20 osteoblast Shn3 3'UTR firefly luciferase, 24 h; AID 588674; actives 0.52% (n = 360,000);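 active means mean inhibition of at least 75% with every replicate also reaching 75%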;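 further: 0% = median of neutral control wells and 100% = pilot-screen positive control compound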
Peg3 promoter = inhibitors of Peg3 promoter. inhibition, % at 20 µM. HeLa PEG-Prom luciferase reporter, luminescence, overnight. AID 588405. actives 1.7% (n = 360,000);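 active means inhibition of at least 50% at 20 µM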
EWS-Fli block = inhibitors of EWS/Fli oncoprotein transcriptional activity | actives 0.67% (n = 350,000) | inhibition, % at 12.6 µM | A673 NR0B1-luciferase reporter, viability-normalised | AID 651661;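 active means mean inhibition of at least 50% after viability correction, with every replicate also passing that limit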;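 further: firefly luciferase signal divided by Alamar Blue viability fluorescence both relative to DMSO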
PAX8 reporter = lowers PAX8-driven luciferase in RMG-I cells. RMG-I TPO-luciferase reporter, SteadyGlo, 24 h. inhibition, % at 12.6 µM. actives 1.2% (n = 360,000). AID 652154;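 active means mean replicate inhibition at least 60% with every replicate also reaching 60%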;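 further: luciferase light reporting Pax8 driven TPO promoter activity; plate controls were median of neutral control wells for no effect and mitoxantrone controls for full effect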
MITF TRPM1 inh = inhibitors of MITF-driven TRPM1 promoter in melanoma cells; SK-MEL-5 TRPM1 promoter luciferase, 24 h; inhibition, % at 12.5 µM; actives 0.83% (n = 330,000); AID 488899;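 active means mean inhibition across replicates of 60% or more, whatever share of single replicates reaches that level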
DNA binding = small molecule DNA binding by fluorescence polarization; actives 2% (n = 640); shares compounds with EWS-Fli block; AC35, µM (top dose mostly 68 µM), without a hit: at the top dose activity change, negative = DNA binding; salmon sperm DNA acridine orange fluorescence polarization;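 active means fitted curve reaches a 35% signal fall AC35 below twice the sample's top valid tested dose, actives reach about 48 µM in these data; inactive means the rest, including activity in the rising direction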;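 further: lower polarization ratio signals compound binding to DNA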
Starred values were filed as active, the others as inactive; nt = no result given.

SMILES | ABHD5 PLIN5 PPI | Shn3 3UTR inh | Peg3 promoter | EWS-Fli block | PAX8 reporter | MITF TRPM1 inh | DNA binding
C/C=C/c1ccc([C@H]2[C@@H](CO)N3CCCCN(C(=O)Cc4ccncc4)C[C@H]23)cc1 | nt | nt | nt | 4 | 22 | nt | nt
C[C@@H]1O[C@@H](O[C@H]2C[C@@H](O)[C@]3(CO)[C@@H]4C(CC[C@]3(O)C2)[C@@]2(O)CC[C@H](C3COC(=O)C3)[C@@]2(C)C[C@H]4O)[C@H](O)[C@H](O)[C@H]1O (stereo not given in full) | 3 | -27 | 103* | 72* | 86* | 79* | -16%
CCOC(=O)[C@]12Cc3ccccc3[C@H]1N(C(C)C)C(=O)c1ccccc12 | 5 | nt | nt | 16 | -15 | nt | nt
C[C@@H]1CN([C@H](C)CO)C(=O)CCCn2cc(nn2)CO[C@@H]1CN(C)C(=O)Oc1ccc2ccccc2c1 | nt | nt | nt | 0 | nt | nt | nt
C[C@]12CC[C@H](O)C[C@H]1CC[C@@H]1[C@@H]2CC[C@]2(C)[C@@H](C3=CC(=O)OC3)CC[C@]12O | 7 | -4 | 105* | 67* | 113* | 73* | 3%
Oc1ccccc1Cl | -5 | 0 | -6 | 1 | nt | nt | nt
CC(C)c1oc(=O)cc2c1[C@@H](O)[C@H]1OC(=O)[C@@]3(C)CC[C@@H](O)[C@@]2(C)C13 (stereo not given in full) | 5 | 8 | 31 | 62* | 37 | 60 | -3%
COC1C(O)C(C)OC(OC2CCC3(C)C(CCC4C3C(O)CC3(C)C(C5=CC(=O)OC5)CCC43O)C2)C1O (stereo not given) | 22* | -14 | 100* | 51* | 108* | 73* | 3%
O=C(Nc1ccc(OC(=O)N2CCCCC2)cc1)N1CCOCC1 | -3 | 60 | 16 | 76* | 58 | 66* | -2%
CCCN1[C@@H]2Cn3c(ccc(-c4ccc(OC)cc4)c3=O)[C@H]1[C@@H](C(=O)OC)[C@@H]2CO | nt | nt | nt | -6 | -9 | nt | nt
CN1C(=O)/C(=C\c2ccc(N3CCCCC3)o2)C(=O)NC1=S | 3 | -71 | -315 | nt | -79 | -33 | nt
COC(=O)[C@@H]1[C@@H](CO)[C@@H]2Cn3c(ccc(-c4ccccc4)c3=O)[C@H]1N2CC1CCOCC1 | nt | nt | nt | 4 | 11 | nt | nt
C[C@]12CC[C@H](O)C[C@H]1CC[C@@H]1[C@@H]2C[C@@H](O)[C@]2(C)[C@@H](C3=CC(=O)OC3)CC[C@]12O | -1 | -6 | 102* | 81* | 104* | 71* | -4%
COc1cc(C2c3cc(O)c(OC)cc3CC3C(=O)OCC32)ccc1O (stereo not given) | -4 | -3 | -3 | -8 | nt | 16 | nt
C=C1C(=O)OC2C1CCC(C)C1(O)C=CC(=O)C21C (stereo not given) | 3 | 63 | 106* | 62* | nt | 75* | -9%
COC1C(O)C(C)OC(OC2C(Oc3cccc4c(O)c5c(=O)oc6ccc(C)c7c(=O)oc(c34)c5c67)OC(C)C(O)C2O)C1O (stereo not given) | 13 | 30 | 1 | 69* | nt | 50 | -7%
O=C(Cc1cccnc1)N1CCCCN2[C@H](CO)[C@@H](c3ccc(/C=C/c4ccccc4)cc3)[C@H]2C1 | nt | nt | nt | -11 | -8 | nt | nt

Source: PubChem
